Assay outcomes (PubChem)
In the library only some 0.95% were active in any assay of this set; here they are far more common.
LmPK inh – blocks Leishmania mexicana pyruvate kinase activity. Potency, µM (titrated, usually from 57.5 µM), for inactives: at the highest dose activity change, negative = inhibition, hits mostly inhibitors. actives 0.37% (n = 290,000). purified LmPK, Kinase-Glo ATP luminescence, 1 h
Target sequence (Q27686 whole entry, looked up): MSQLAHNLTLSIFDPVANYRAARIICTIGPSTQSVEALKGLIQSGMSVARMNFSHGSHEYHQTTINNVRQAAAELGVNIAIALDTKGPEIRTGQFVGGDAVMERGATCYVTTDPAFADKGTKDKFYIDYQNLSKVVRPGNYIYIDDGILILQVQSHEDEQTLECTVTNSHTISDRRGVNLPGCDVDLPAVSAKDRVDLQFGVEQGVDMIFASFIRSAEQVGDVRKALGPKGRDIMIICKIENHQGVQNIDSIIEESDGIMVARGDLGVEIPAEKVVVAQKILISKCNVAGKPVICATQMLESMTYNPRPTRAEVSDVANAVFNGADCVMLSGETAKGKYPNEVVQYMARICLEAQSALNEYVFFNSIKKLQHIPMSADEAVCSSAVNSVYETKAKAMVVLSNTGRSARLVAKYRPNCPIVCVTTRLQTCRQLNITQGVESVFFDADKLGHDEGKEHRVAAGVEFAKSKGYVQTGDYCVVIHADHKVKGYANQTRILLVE
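Kinase-Glo luminescence read after 1 h RT reaction of 0.1 nM LmPK with 0.5 mM PEP and 0.1 mM ADP. Activity scaled between uninhibited and enzyme-free controls.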
Tb PYK inh – blocks Trypanosoma brucei pyruvate kinase; Q57TT1; TbPYK enzyme, Kinase-Glo Plus ATP luminescence, 45 min; Potency, µM (top dose mostly 76.8 µM), for the others: top-dose activity, negative = inhibition, actives largely listed as inhibitors; actives 0.12% (n = 410,000); further: nearly all actives have a fitted effect of over 50% in size
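T. brucei PYK with substrate was exposed to pin-transferred compounds across a concentration series, then started with 130 uM ADP (final). After 45 min at room temperature, Kinase-Glo Plus luminescence was read, normalized and curve-fitted.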
Giardia FBPA inh – Giardia lamblia aldolase inhibition. A8B2U2. AID 2451. purified Giardia FBPA. Potency, µM (highest dose often 59.6 µM), for the others: at the highest dose activity, negative = inhibition, hits mostly inhibitors. actives 0.71% (n = 290,000); further: nearly all actives have a fitted effect of over 55% in size
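40 nM FBPA preincubated 10 min at RT with compound (up to 57.5 uM final), then substrate plus GAPDH/TPI/NAD/arsenate coupling and diaphorase/resazurin added. Fluorescence read after 20 min at RT, 525/598 nm.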
RE007 growth inh – less growth of the S. pombe RE007 Vpr strain | S. pombe RE007 Vpr strain, BacTiter-Glo ATP luminescence, 24 h | AID 651644 | Potency, µM (highest dose often 92.2 µM), without a hit: top-dose activity change, negative = less growth, actives largely listed as inhibitors | actives 0.21% (n = 360,000); active means well fitted falling curve with a large enough effect; inconclusive means small, poorly fitted or top-dose-only effect; inactive means no such curve, though single readings can be large or run the other way; further: nearly all actives have a fitted effect of over 50% in size
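Fission yeast strain RE007, carrying one chromosomally integrated HIV-1 vpr copy, was seeded at OD 0.01 in PMG+AL medium with 23 nL pinned compound. After 24 h at 30 °C and 99% humidity, viability was read by BacTiter-Glo luminescence.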
An asterisk follows results filed as active; ? = inconclusive; / = not tested or not shown; [ ] = dose if it differs, or a comment. Unless noted, the call rests on the fitted dose curve; in most records, active means well fitted curve in the direction sought with a large enough effect; inconclusive means small, poorly fitted or top-dose-only effect, or another doubt; inactive means no such curve, though single readings can be large; an effect the other way counts as inactive or inconclusive. On the % scale 0 is the no-effect control and ±100 the full control effect; potency means the concentration at half of the fitted maximal effect.

SMILES | LmPK inh | Tb PYK inh | Giardia FBPA inh | RE007 growth inh
CCCCn1c(-c2ccc([N+](=O)[O-])cc2)n[nH]c1=S | ? | 1.12µM* | 2.6% | 9.6%
Brc1ccc2nc(SCCOc3ccccc3)[nH]c2c1 | / | 1.4% | / | /
Cc1cccc2c3c(ccc12)C1=C(C(=O)C3=O)[C@@H](C)CO1 | / | / | 7.06µM* | /
COc1ccc2c(c1)O[C@@H](c1ccc3c(c1)OCO3)[C@H](OC(=O)Nc1ccc(C)c(Br)c1)C2=O | / | / | 0.0% | /
Cc1ccc2nc(SCCCCOc3ccccc3)[nH]c2c1 | 1.3% | 1.3% | -10.1% | 56.2µM*
CSc1nsc(/C=C/Nc2ccc(F)cc2)c1C#N | -0.5% | -4.6% | ? | 5.2%
COc1cc2oc(=O)cc(-c3cccc(-c4ccc(C(C)=O)cc4)c3)c2c(OC)c1OC | / | / | -0.5% | /
O=C(c1ccc(-c2nc3ccccc3s2)s1)N1CCOCC1 | 14.1µM* | ? | -0.1% | ?
COCCN1C(=O)c2[nH]nc(-c3ccccc3O)c2C1c1ccc(OCc2ccccc2)c(OC)c1 (stereo unspecified) | / | 2.7% | / | /
CCc1cc(-c2n[nH]c(=S)n2-c2ccccc2C)cs1 | 28.2µM* | ? | 2.5% | 5.1%
Oc1cccc(/C=N/N2CCCCC2)c1O | -8.8% | -1.9% | -11.7% | -19.0%
Cc1cc(N2C(=O)C=CC2=O)c([N+](=O)[O-])cc1C | ? | 28.2µM* | -28.6% | ?
COc1ccc(C2/C=C\CN(C(=O)c3ccccc3)C(Cc3ccccc3)C(=O)N2Cc2ccc(F)cc2)cc1 (stereo unspecified) | / | / | -5.9% | /
C#CC(C)OC(=O)Nc1cccc(Cl)c1 (stereo unspecified) | / | / | -12.5% | /
N#CC1(NC(=O)COC(=O)c2cc(O)c3ccccc3c2O)CCCCC1 | / | 28.2µM* | / | ?
Cc1sc2c3ccsc3ccc2[n+]1C | -8.5% | 8.91µM* | ? | -12.2%
Cc1c(C)c2c(c(C)c1OC(=O)CCC(=O)O)CC[C@@](C)(CCC[C@H](C)CCC[C@H](C)CCCC(C)C)O2 | / | -0.2% | / | /
CC(C)=NOCc1ccc(-c2cn([C@@H]3COC[C@@H]3O)nn2)cc1 | / | / | -1.1%[12.9 µM] | /
Cc1ccc(C(C[N+](=O)[O-])c2c(N)n(C)c(=O)n(C)c2=O)cc1 (stereo unspecified) | -2.4% | -9.5% | -0.5% | ?
Cc1[nH]n(-c2ccccc2)c(=O)c1C(C[N+](=O)[O-])c1ccc(Br)cc1 (stereo unspecified) | 3.6% | -10.7% | -29.2% | 10µM*
CC(=O)C1=C(C)NC(SCC(N)=O)=C(C#N)C1C (stereo unspecified) | 15.2% | 8.91µM* | ? | 2.0%
CCc1ccc(OCCCCCn2ccnc2)cc1 | 0.6% | 8.8% | ? | -18.6%
COc1cc(-c2n[nH]c(=S)n2-c2ccccc2C(F)(F)F)cc(OC)c1OC | 17.8µM* | ? | -4.8% | 18.8%
Brc1ccc(-c2noc(C3CCCCC3)n2)cc1 | -6.2% | -2.5% | 3.0% | -6.8%
CCn1cc(C(=O)O)c(=O)c2cnc(N3CCN(C(=S)NC(=O)c4ccc(Cl)cc4)CC3)nc21 | 14.1µM* | -6.7% | -1.2% | -3.8%
SMILES | LmPK inh | Tb PYK inh | Giardia FBPA inh | RE007 growth inh
CC(C)OC(=O)OCOP(=O)(CO[C@H](C)Cn1cnc2c(N)ncnc21)OCOC(=O)OC(C)C | / | 14.3% | / | /
CCOc1ccc(N2C(=O)CC(Sc3nnnn3-c3ccccc3)C2=O)cc1 (stereo unspecified) | 8.0% | -28.4% | 5.9% | 31.6µM*
CCNC(=O)Cc1ccc(NS(=O)(=O)c2ccc(F)cc2)cc1 | 2.5% | -1.9% | 3.2% | -0.8%
CCC(=O)Oc1ccc(-c2nc(-c3cccnc3)no2)cc1 | 7.94µM* | -19.8% | 1.0% | ?
CSc1nsc(/C=C/Nc2ccc(O)cc2C)c1C#N | -7.5% | -11.6% | 17.7µM* | -17.8%
CCCCCCCC#Cc1ccccc1C(NC(=O)OC)C(C(=O)OC)C(=O)OC (stereo unspecified) | / | / | -2.0%[12.9 µM] | /
C=CCn1c(SCC(=O)c2ccc(O)c(O)c2)nnc1-c1cccc(C)c1 | / | -23.9% | / | -14.3%
Cc1ccc(-c2nc(-c3cccnc3)no2)cc1 | -29.5% | -3.1% | -0.1% | -26.1%
N/C(=N\OC(=O)c1ccc2c(c1)OCO2)c1ccc(Cl)cc1 | -24.5% | -6.3% | -4.6% | ?
O=C(Nc1nc(-c2ccccn2)cs1)c1ccc(-c2ccccc2F)o1 | / | -13.4% | / | -22.2%
C=CCOc1c(Br)cc(CNc2ccc(NC(=O)CCC)cc2)cc1OCC | 0.1% | -4.1% | 1.1% | -5.8%
CN1C[C@H]2c3ccccc3Oc3ccc(Cl)cc3[C@@H]2C1 | / | 4.8% | / | /
Oc1ccc(/C=N/NC(=S)Nc2cccnc2)c(O)c1O | -5.7% | ? | 7.06µM* | -17.8%
COc1ccccc1CNc1ccnc(-c2ccc3c(c2)OCO3)n1 | / | / | -20.4% | /
Oc1c(/C=N/c2ccccn2)sc2ccccc12 | 6.31µM* | -19.3% | -9.5% | -15.3%
CCCNC(=O)Cn1nc(C)c2c(C)n(-c3ccccc3)nc2c1=O | / | -2.8% | / | /
COc1cccc(-c2ccc(SCc3ccccn3)nn2)c1 | 14.1µM* | -6.4% | -8.3% | -23.3%
COc1cc(SC)ccc1C(=O)NNC(=O)c1cc(C)oc1C | / | ? | / | 12.6µM*
O=C1c2ccccc2C(=O)N1CCSc1n[nH]c(=S)s1 | 16.6% | 28.2µM* | -12.3% | -6.7%
COC(=O)CNc1c(-c2ccccn2)nc2ccc(Br)cn12 | 15.8µM* | -5.1% | -14.0% | -16.5%
COc1ccccc1C(=O)Nc1nc2ccccc2[nH]1 | 11.2µM* | 10µM* | -9.3% | ?
C#CC1(OC(C)=O)CCC2C3CCC4=CC(OC(C)=O)CCC4C3CCC21C (stereo unspecified) | / | -9.1% | / | /
O=S(=O)(Oc1ccccc1/C=N/n1cnnc1)c1ccccc1 | 0.2% | 1.5% | 19.9µM* | 28.2%
COc1cc(OC)cc(-c2nc3cc(C)ccc3o2)c1 | 14.1µM* | -19.5% | -8.4% | ?
Cc1nn(-c2ccccc2)c(C)c1/C=N/n1c(-c2ccccc2Br)n[nH]c1=S | 12.6µM* | ? | 10.4% | 13.1%
